MRP1 act: H69AR viability gain despite doxorubicin, primary screen, MRP-1 activator project, H69AR cells, CellTiter-Glo | viability rescue | viability increase, % at 10 µM | 0.61% of 140,000 active;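 active = viability gain under doxorubicin at or above a set limit, the compound median plus 3 SD, cut at about 4.7% in these data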;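 also: MRP-1 overexpressing cells given doxorubicin 25 µM after compound pretreatment; 18-22 h compound pretreatment then 72 h with doxorubicin before readout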
SDO1 yeast rescue: growth rescue of sdo1-depleted yeast, primary screen, S. cerevisiae, bone marrow failure model; S. cerevisiae sdo1-depleted JHY4D growth rescue, OD600 30 h; stronger effect = higher value; pdr5 snq2 efflux-pump mutant strain; z-score at 10 µM; 0.21% of 140,000 active;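 active = z-score above 3 at both the 24 hr and the 30 hr optical density reads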
CD11b adhes enh: enhancers of CD11b/CD18 adhesion to fibrinogen, primary screen, K562 cells, luminescence; Integrin beta-2 (Homo sapiens) + Integrin alpha-M (Homo sapiens), P05107+P11215; ATPlite luminescence; activation, % at 10 µM; 0.07% of 93,000 active; AID 1499, 2009;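 active = 10 µM primary screen giving 50% or more activity, confirmed by 40% or more on retest at that dose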
Target sequence (P05107 whole entry, looked up, other chains not shown): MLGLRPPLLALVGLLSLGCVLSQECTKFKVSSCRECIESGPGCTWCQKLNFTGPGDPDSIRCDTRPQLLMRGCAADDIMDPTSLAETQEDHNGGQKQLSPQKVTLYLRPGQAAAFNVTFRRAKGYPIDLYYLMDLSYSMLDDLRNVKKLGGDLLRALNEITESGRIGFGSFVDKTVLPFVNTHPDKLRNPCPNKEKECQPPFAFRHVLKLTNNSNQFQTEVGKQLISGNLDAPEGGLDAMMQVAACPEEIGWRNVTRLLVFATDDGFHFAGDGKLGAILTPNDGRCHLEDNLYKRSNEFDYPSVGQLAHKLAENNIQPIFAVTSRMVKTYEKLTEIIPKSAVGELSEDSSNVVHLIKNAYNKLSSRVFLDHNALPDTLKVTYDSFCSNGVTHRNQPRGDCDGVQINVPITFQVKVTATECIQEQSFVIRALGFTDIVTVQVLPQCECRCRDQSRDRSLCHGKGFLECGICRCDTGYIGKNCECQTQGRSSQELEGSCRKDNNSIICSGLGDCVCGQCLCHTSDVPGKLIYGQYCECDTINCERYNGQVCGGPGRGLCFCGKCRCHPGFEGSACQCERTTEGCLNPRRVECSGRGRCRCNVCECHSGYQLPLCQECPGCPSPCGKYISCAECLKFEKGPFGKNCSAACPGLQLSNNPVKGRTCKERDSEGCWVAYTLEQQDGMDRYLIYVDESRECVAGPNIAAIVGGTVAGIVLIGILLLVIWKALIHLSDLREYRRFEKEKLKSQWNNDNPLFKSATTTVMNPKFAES
Phagocyt inh: inhibitors of macrophage phagocytosis, primary screen, imaging, J774A.1 cells, IgG beads; J774A.1 macrophage IgG-bead phagocytosis; inhibition, % at 5 µM; 0.07% of 110,000 active;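 active = inhibition above the mean of the plate negative controls plus 5 SD, cut at about 13% in these data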;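 also: phagocytic index as fraction of beads internalized from green versus red external bead signal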
Mac1 fbg inh: inhibitors of CD11b/CD18 adhesion to fibrinogen, primary screen, K562 cells, luminescence; ATPlite luminescence; Mn2+ added to activate the integrin; inhibition, % at 10 µM; 0.54% of 93,000 active; AID 1497, 2009;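 active = primary inhibition of 50% or more at 10 µM, then 40% or more on retest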
MRP reversal: reversal of MRP1-mediated doxorubicin resistance, primary screen, H69AR cells, doxorubicin co-treatment; H69AR cells + 2 uM doxorubicin, CellTiter-Glo, 72 h; differential viability (reversal), % at 10 µM; 0.04% of 85,000 active; AID 602, 2007;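 active = viability drop by adding the cancer drug above about 55%, with treated viability meeting a 40% cutoff, limit read from the data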;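 also: larger differential means the compound sensitizes cells more to doxorubicin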
Of the large screens only hits and unclear results are named; the others gave an inactive call; [ ] = another dose, or the depositor's remark. A selection: hits, their analogues and other compounds. The true share with any hit is near 1.3%.

COC(=O)c1ccc(O)c(Sc2cc(C(=O)OC)ccc2O)c1	Mac1 fbg inh 97.8
CCOC(=O)CN1C(=O)C(C)(C)Oc2ccc(C(=O)Nc3ccccc3OC)cc21	MRP1 act 5.3
CCN(CC)S(=O)(=O)c1ccc(Cl)c(C(=O)Nc2ccc(Cl)cc2[N+](=O)[O-])c1	none (no result: CD11b adhes enh, Mac1 fbg inh, MRP reversal)
COc1ccc(NC(=O)c2oc3ccccc3c2NC(=O)C2CC2)cc1	none (no result: MRP reversal)
CCCOc1ccc(CSC2=NCCN2)cc1[N+](=O)[O-]	none (no result: MRP reversal)
COC(=O)CSc1nnc(-c2ccco2)n1Cc1ccco1	none
Cn1c(=O)c2[nH]c(CN3CCN(Cc4ccccc4)CC3)nc2n(C)c1=O	none
CCOC(=O)c1cc(-c2ccccc2)sc1NC(=O)C(C)Sc1nnc(C)s1 (configuration not stated)	MRP1 act 9.2 (no result: CD11b adhes enh, Mac1 fbg inh, MRP reversal)
COCCn1c(C)cc(C2=NNC(=Nc3ccc(Cl)cc3Cl)SC2)c1C	CD11b adhes enh 82.3 (no result: Phagocyt inh)
CC/C(=N\NC(=O)C(N)=O)c1ccccc1O	MRP1 act 5.1 (no result: CD11b adhes enh, Mac1 fbg inh, MRP reversal)
COC(=O)c1c(NC(=O)c2nc3ccccc3s2)sc2c1CCN(C(C)=O)C2	none
CC1CC(C)(C)CC2(C1)NC(=O)N(CC(=O)NC1CCCc3ccccc31)C2=O (configuration not stated)	none (no result: CD11b adhes enh, Mac1 fbg inh, MRP reversal)
Cc1cc(C)c(S(C)(=O)=O)c(Sc2ccc(Cl)cc2)n1	MRP1 act 5.4 (no result: CD11b adhes enh, Phagocyt inh, Mac1 fbg inh, MRP reversal)
CCOC(=O)C1=C(CC)Nc2ccccc2N=C1NC(=O)Nc1ccc(Cl)c(Cl)c1	Mac1 fbg inh 90 (no result: MRP reversal)
Brc1ccc(-c2nc(N/N=C/c3cccnc3)c3ccccc3n2)cc1	Mac1 fbg inh 101
CCOc1cc(/C=N/NC(=O)CNc2ccc(C)cc2)ccc1OC(=O)c1ccccc1	Phagocyt inh 174
CC(=O)/C(C#N)=C1\NC(=O)C(Cc2ccc(C)c(C)c2)S1 (configuration not stated)	MRP1 act 8.8
CCCS(=O)(=O)c1c(S(=O)(=O)CCC)c2cnccn2c1C(=O)c1ccc(Cl)cc1	SDO1 yeast rescue 15
COc1ccc(/C=C/C(=O)OCC(=O)Nc2ccc(Cl)c(S(=O)(=O)N(C)C)c2)cc1OC	none (no result: CD11b adhes enh, Phagocyt inh, Mac1 fbg inh, MRP reversal)
CCCOC(=O)c1c(NC(=O)CCCn2nc([N+](=O)[O-])cc2C)sc(C(=O)OC)c1C	none (no result: CD11b adhes enh, Mac1 fbg inh, MRP reversal)
COc1ccc(NC(=O)c2oc3ccccc3c2NC(=O)C(C)(C)C)cc1	MRP1 act 5.5 (no result: MRP reversal)
O=C(NNC(=S)Nc1ccc(Cl)cc1Cl)c1ccc(N2CCOCC2)c([N+](=O)[O-])c1	none (no result: CD11b adhes enh, Mac1 fbg inh, MRP reversal)
CC(=O)Nc1nc(NC(=O)/C=C/c2ccccc2)n(-c2ccccc2)n1	none (no result: CD11b adhes enh, Mac1 fbg inh, MRP reversal)
CN1CCN(C(=O)c2ccccc2-c2nc(-c3ccccc3)no2)CC1	none
CC1CCC/C(=N\NC(=O)c2ccncc2)C1 (configuration not stated)	none (no result: CD11b adhes enh, Mac1 fbg inh, MRP reversal)
Cc1ccc(-c2nn(C)c(=O)c3ccccc23)cc1CNC(=O)Cn1nc(-c2ccccc2)c2ccccc2c1=O	CD11b adhes enh 133
CCOC(=O)c1ccccc1-c1csc(NS(=O)(=O)c2ccc(Cl)cc2)n1	Mac1 fbg inh 54 (no result: MRP reversal)
Cn1c(=O)c(C(=O)c2ccccc2)nc2ccccc21	none
CCOC(=O)N1CCN(C(=O)CSc2nnc(COc3ccc(Cl)cc3)o2)CC1	MRP1 act 5.8
Cc1c(C(=O)OC(C)C)sc(N)c1C(=O)OC(C)C	MRP1 act 5.4 (no result: CD11b adhes enh, Mac1 fbg inh, MRP reversal)
Cc1ccc(OCC(=O)N2N=C(C(F)(F)F)CC2(O)C(C)(C)C)cc1C (configuration not stated)	Mac1 fbg inh 80 (no result: Phagocyt inh)
CCn1c2ccccc2c2nnc(SCC(=O)NC(C(=O)OC)C(C)C)nc21 (configuration not stated)	none (no result: MRP1 act, SDO1 yeast rescue, CD11b adhes enh, Phagocyt inh, Mac1 fbg inh)
CCOc1ccc(NC(=O)CN2CCN(CC(=O)Nc3ccc(Cl)c(C(F)(F)F)c3)CC2)cc1	none (no result: Phagocyt inh)
CCOC(=O)c1c(C)c(C(=O)NCc2ccc3c(c2)OCO3)c(C)n1CC	none (no result: CD11b adhes enh, Mac1 fbg inh)
Cc1cc(/C=C2\SC(=S)NC2=O)c(C)n1C	MRP1 act 5.5 (no result: MRP reversal)
CCc1ccc(CNC(=O)c2cc3c(C)nc4ccccc4c3o2)cc1	Mac1 fbg inh 94
Cc1sc(NC(=O)CN(Cc2ccc(F)cc2)C(=O)C(C)C)c(C(N)=O)c1C	none (no result: CD11b adhes enh, Phagocyt inh, Mac1 fbg inh, MRP reversal)
CCS(=O)(=O)N1CCN(Cc2nc3ccccc3c(=O)[nH]2)CC1	none
COc1ccccc1NC(=O)CSc1nnc(-c2ccncc2)o1	none (no result: CD11b adhes enh, Mac1 fbg inh)
COc1ccc(S(=O)(=O)Nc2ccc(NC(C)=O)cc2)cc1	none (no result: Phagocyt inh)
Cn1c(N)c(C(=O)c2ccccc2)c(=O)n(C)c1=O	none (no result: MRP reversal)
COc1cc(NC(=O)C2=C(N3CCOCC3)/C(=C\c3ccc(Cl)cc3Cl)CC2)cc(OC)c1OC	none (no result: CD11b adhes enh, Mac1 fbg inh, MRP reversal)
COC(=O)c1ccc2c(c1)C(C)(C)C(/C=C/c1ccc(OC)c(OC)c1OC)=[N+]2C	Mac1 fbg inh 107.4
Fc1cccc(-c2cc3nc(-c4ccccc4)cc(N4CCC5(CC4)OCCO5)n3n2)c1	MRP1 act 6.1 (no result: CD11b adhes enh, Phagocyt inh, Mac1 fbg inh)
C[C@@H]1C[C@H]2[C@@H]3C[C@H](F)C4=CC(=O)C=C[C@]4(C)[C@@]3(F)[C@@H](O)C[C@]2(C)[C@@]1(O)C(=O)COC(=O)C(C)(C)C	none (no result: CD11b adhes enh, Phagocyt inh, Mac1 fbg inh)
O=C1/C(=C\c2ccco2)SC(=S)N1c1ccc(O)cc1	MRP1 act 5.2 (no result: CD11b adhes enh, Mac1 fbg inh, MRP reversal)
CC(C)(C)c1ccc(-c2nc(-c3ccncc3)no2)cc1	MRP1 act 6.2 (no result: CD11b adhes enh, Phagocyt inh, Mac1 fbg inh)
Cc1ccc(-c2nc(CSCC(=O)N3CCN(c4ccccn4)CC3)c(C)o2)cc1	Mac1 fbg inh 88 (no result: Phagocyt inh)
COc1ccc(-n2nc(C(=O)Nc3nc4ccc(OC)cc4s3)c3ccccc3c2=O)cc1	none (no result: MRP reversal)
CCNC(=O)NC(=O)CSc1ccccc1F	none (no result: CD11b adhes enh, Mac1 fbg inh, MRP reversal)
CCC(C)NC(=O)CC(NS(=O)(=O)c1ccc(C)cc1)c1ccc(OC)cc1 (configuration not stated)	none (no result: CD11b adhes enh, Mac1 fbg inh)
O=C1CC(N2CCC(c3nc4ccccc4o3)CC2)C(=O)N1c1cc(Cl)cc(Cl)c1 (configuration not stated)	MRP1 act 8.2
N#Cc1ccsc1NC(=O)CN1CCN(S(=O)(=O)c2ccccc2C(F)(F)F)CC1	none (no result: CD11b adhes enh, Mac1 fbg inh, MRP reversal)
O=C(Nc1ccc(Cn2cccn2)cc1)c1ccc(COc2cccc(Br)c2)cc1	none (no result: MRP reversal)
O=C(Nc1ccc(Cn2cccn2)cc1)c1ccc(COc2ccc(Br)cc2)cc1	CD11b adhes enh 52.1 (no result: Phagocyt inh, MRP reversal)
COC(=O)c1ccc(OC)c(CSc2nnc(COc3ccc(Cl)cc3)o2)c1	MRP1 act 6.9 (no result: Phagocyt inh)
CCOC(=O)c1ccc(N2CN=C3SCC(=O)N3C2)cc1	MRP1 act 5.8
COC(=O)c1sc(NC(=O)c2oc3ccccc3c2C)nc1C	none
COC(=O)C(Nc1ccccc1Cl)(c1cc(C)c(O)c(C)c1)C(F)(F)F (configuration not stated)	none (no result: MRP reversal)
COc1ccc(Cl)cc1NC(=O)C(C)N(C)Cc1cccc(Cl)c1Cl (configuration not stated)	none (no result: MRP reversal)
Cc1nccn1CC(O)COC1CCCCC1 (configuration not stated)	none
Cc1cc(C)n(-c2ccc(C(=O)C(C#N)c3nc4ccccc4n3C)cc2)n1 (configuration not stated)	none
CCN1/C(=C/c2ccc3ccccc3[n+]2CC)C=Cc2ccccc21	Mac1 fbg inh 94
COc1ccc(OC)c2[nH]c(=O)c(CCNC(=O)c3ccc(Br)o3)cc12	MRP1 act 4.7

Assay outcomes from PubChem BioAssay.
